# From PubChem BioAssay (NCATS)
# Inconclusive results are not listed. Entries that show only a call come without a potency. Calls of active or inactive are those of the source. Calls follow the shape of the full dose curve.
# Test: Primary qHTS for inhibitors of MERS-S pseudo-typed particle cell entry (AID 1479149); also: nearly all actives have a fitted effect of over 60% in size
# Conditions: MERS-S pseudotyped particle entry, luciferase; series mostly up to 57.1 µM
Structure (SMILES),Potency,outcome
O=C(OOC(=O)c1ccccc1)c1ccccc1,inactive,
CCCCN(CCCC)CCCOC(=O)c1ccc(N)cc1,inactive,
O=C(C1CCCCC1)N1CC(=O)N2CCCc3ccccc3C2C1 (stereo not given),inactive,
NCC[C@H](O)C(=O)N[C@@H]1C[C@H](N)[C@@H](O[C@H]2O[C@H](CN)[C@@H](O)[C@H](O)[C@@H]2O)[C@H](O)[C@@H]1O[C@H]1O[C@H](CO)[C@@H](O)[C@H](N)[C@@H]1O,,inactive [at 0.573 µM]
CC(C)[C@H](N)C(=O)OCC(CO)OCn1cnc2c(=O)[nH]c(N)nc21 (stereo not given in full),inactive,
O=C(NCC(O)CO)c1c(I)c(C(=O)NCC(O)CO)c(I)c(N(CCO)C(=O)CO)c1I (stereo not given),inactive,
NS(=O)(=O)c1cc(Cl)c(Cl)c(S(N)(=O)=O)c1,inactive,
C=CC1=C(C(=O)O)N2C(=O)[C@@H](NC(=O)/C(=N\O)c3csc(N)n3)[C@H]2SC1 (stereo in doubt),inactive,
COC(=O)CCCCC(CCSS/C(CCO)=C(\C)N(C=O)Cc1cnc(C)nc1N)SC(C)=O (stereo not given),inactive,
NCc1ccc(S(N)(=O)=O)cc1,inactive,
Cc1cc(O)cc2c1O[C@](C)(CCC[C@H](C)CCC[C@H](C)CCCC(C)C)CC2,inactive,
Cc1ccc(C(C)C)cc2c(C)ccc1-2,inactive,
COc1ccc(C(=O)NCc2ccc(OCCN(C)C)cc2)cc1OC,inactive,
CC1(C)S[C@@H]2[C@H](NC(=O)C(c3ccccc3)S(=O)(=O)O)C(=O)N2[C@H]1C(=O)O (stereo not given in full),inactive,
O=c1c(-c2ccc(O)cc2)coc2cc(O)cc(O)c12,inactive,
